TexasRed fluor: Texas Red fluorescence interference in TRb-SRC2 counter-screen | Potency, µM (series often up to 106 µM), for inactives: top-dose fluorescence change, negative = quenching | 280,000 compounds, 0.29% hits | TRb/SRC2 Texas Red total fluorescence interference; active means well fitted curve in either direction with a large enough effect; inconclusive means small, poorly fitted or top-dose-only effect; further: potency means the concentration at half of the fitted maximal effect
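Human TRb ligand-binding domain at 0.6 uM with 20 nM Texas Red SRC2 peptide in Tris buffer containing 1 uM T3 and 5% DMSO, incubated with compound 5 h at ambient temperature. Total fluorescence (555/632 nm) calculated as parallel + 2 × perpendicular.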
Tau fibril FP: tau fibrillization inhibition (FP) | K18 P301L tau heparin fibrillization, Alexa594 FP, 6 h | Potency, µM (highest dose often 57.7 µM), for the others: at the top dose activity, negative = inhibition, most hits filed as inhibitors | 280,000 compounds, 0.39% hits; further: potency means the concentration at half of the fitted maximal effect; nearly all actives have a fitted effect of over 55% in size
Target sequence (P10636 561-689 P618L limits assumed): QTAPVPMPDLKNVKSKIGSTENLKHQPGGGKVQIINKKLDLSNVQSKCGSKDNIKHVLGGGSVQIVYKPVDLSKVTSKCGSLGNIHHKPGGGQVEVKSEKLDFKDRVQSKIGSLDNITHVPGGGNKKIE
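Steps: dispense K18 P301L tau (15 uM plus 0.24 uM Alexa 594 tracer, final) in pH 7 sodium acetate; add compound; add heparin (20 uM final); incubate 6 hr, 37 C; add ThT (30 uM final); after 1 hr ambient, read FP.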
PNC inhibitor: blocks assembly of the perinucleolar compartment. PC3M PTB-GFP, PNC prevalence imaging, 16 h; active compounds read low. activity change (PNC), negative = inhibition, % at 10 µM. 140,000 compounds, 3.1% hits. AID 2417;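 active means readout at or below -70, meaning at least 70% loss of cells showing the perinucleolar compartment, a nuclear body marking cancer cells; inconclusive means readout between -30 and a set limit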;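 further: plate controls were DMSO wells for no effect and camptothecin positive control wells for full effect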
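Read-out is percentage of cells bearing a perinucleolar compartment, from automated 20x imaging of fixed, Hoechst-stained PC3M PTB-GFP cells. Cells were seeded 4 h, then exposed 16 h to compound (23 nl of library stock) in duplicate plates.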
Tau fibril ThT: tau fibrillization inhibition (ThT binding); Potency, µM (series often up to 57.4 µM), for inactives: at the highest dose activity, negative = inhibition, most hits filed as inhibitors; P10636; recombinant tau K18 P301L, heparin-induced fibrillization, ThT fluorescence; 270,000 compounds, 2.1% hits; further: potency means the concentration at half of the fitted maximal effect; nearly all actives have a fitted effect of over 55% in size
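K18 P301L tau (15 uM + 0.24 uM Alexa 594-tagged), heparin 20 uM, NaOAc pH 7, 6 h 37 C; ThT 30 uM, 1 h RT, ex 450/em 510 nm.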
TRb-SRC2 inh: inhibitors of human thyroid hormone receptor beta-SRC2 interaction; P10828; TRbeta-SRC2 peptide binding, fluorescence polarization; receptor liganded with 1 µM T3; Potency, µM (titrated, usually from 106 µM), for inactives: top-dose activity change, negative = inhibition, usual class: inhibitors; 280,000 compounds, 0.065% hits; AID 1469;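 further: potency means the concentration at half of the fitted maximal effect; plate controls were bound peptide for no effect and peptide without receptor for full effect; nearly all actives have a fitted effect of over 50% in size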
Target sequence (P10828 whole entry, looked up): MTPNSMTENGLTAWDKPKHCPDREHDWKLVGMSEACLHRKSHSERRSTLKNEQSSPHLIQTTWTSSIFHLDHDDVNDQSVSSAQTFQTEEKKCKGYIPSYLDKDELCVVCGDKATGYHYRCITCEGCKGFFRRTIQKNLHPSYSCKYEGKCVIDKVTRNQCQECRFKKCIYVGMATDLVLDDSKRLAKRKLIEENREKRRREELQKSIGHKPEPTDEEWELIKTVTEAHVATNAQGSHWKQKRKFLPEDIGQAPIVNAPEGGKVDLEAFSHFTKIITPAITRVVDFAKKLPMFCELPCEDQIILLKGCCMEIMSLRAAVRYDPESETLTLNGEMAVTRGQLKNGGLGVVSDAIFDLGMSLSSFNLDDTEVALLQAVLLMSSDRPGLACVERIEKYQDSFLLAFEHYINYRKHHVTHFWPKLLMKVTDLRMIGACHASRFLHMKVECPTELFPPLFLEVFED
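Each compound concentration gave % activity, normalized to unbound and bound Texas Red SRC2 controls, from polarization read after 5 hr ambient incubation with T3-loaded human TRb LBD.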
Tau fluor cs: counter-screen for tau fibril formation inhibitors; tau K18 P301L Alexa594 fluorescence, heparin fibrillization; Potency, µM (doses to about 57.7 µM), for inactives: top-dose activity change, negative = decrease; 280,000 compounds, 0.93% hits; AID 1463; further: potency means the concentration at half of the fitted maximal effect; nearly all actives have a fitted effect of over 55% in size
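Human tau K18 P301L (15 uM unlabeled, 0.24 uM Alexa 594-labeled) in 100 mM sodium acetate pH 7 with 20 uM heparin, 6 hr at 37 C. ThT 30 uM added, 1 hr ambient; Alexa 594 FP and total fluorescence read at 555/632 nm.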
Active calls of the source: *; [ ] = dose if it differs, or a comment. Shown are actives, neighbours in structure and some others; about 4.6% of the full set was active somewhere. Unless noted, the call rests on the fitted dose curve; in most records, active means well fitted curve in the direction sought with a large enough effect; inconclusive means small, poorly fitted or top-dose-only effect, or another doubt; inactive means no such curve, though single readings can be large; an effect the other way counts as inactive or inconclusive. Unless noted, on the % scale 0 is the no-effect control and ±100 the full control effect.

How did CCOC(=O)/C(C#N)=N/Nc1ccc(S(=O)(=O)N2CCc3ccccc32)cc1 do in these assays?
TexasRed fluor: -1.0%; Tau fibril FP: 2.1%; PNC inhibitor: -6.5; Tau fibril ThT: inconclusive; TRb-SRC2 inh: 5.1%; Tau fluor cs: inconclusive

What do the screens show for `CCOC(=O)C1C(=O)C=C(c2ccc(C)cc2)CC1c1ccco1` (stereo not drawn)?
TexasRed fluor: 1.0%; Tau fibril FP: -6.6%; PNC inhibitor: 25.1; Tau fibril ThT: inconclusive; TRb-SRC2 inh: -16.2%; Tau fluor cs: -13.3%

What do the screens show for `O=C(NNC(=O)c1cc2cc(Br)ccc2oc1=O)c1ccc(O)cc1O`?
TexasRed fluor: -15.8%; Tau fibril FP: 2.5%; Tau fibril ThT: 8.91µM*; TRb-SRC2 inh: 0.2%; Tau fluor cs: inconclusive

Results for CN(C)CCN1C(=O)C(O)=C(C(=O)c2cc3ccccc3o2)C1c1ccc(N(C)C)cc1 (stereo not drawn) ?
TexasRed fluor: -1.4%; Tau fibril FP: 3.1%; PNC inhibitor: -119.3*; Tau fibril ThT: inconclusive; TRb-SRC2 inh: 17.0%; Tau fluor cs: -23.2%

What do the screens show for `COC(=O)CCC(=O)OC1(C)C(=O)C2=CN(Cc3ccc(OC)cc3)C(c3ccc(OC)cc3)=CC2=C(Br)C1=O` (stereo not drawn)?
TexasRed fluor: -3.1%[11.2 µM]; Tau fibril FP: 4.9%[11.6 µM]; Tau fibril ThT: -16.0%[11.5 µM]; TRb-SRC2 inh: 0.4%[11.2 µM]; Tau fluor cs: -16.7%[11.6 µM]

How did CCOc1ccc(NC(=O)N2CCC(CN3CCC(C)CC3)CC2)cc1 do in these assays?
TexasRed fluor: 100µM*[quencher]; Tau fibril FP: 1.6%; Tau fibril ThT: -0.7%; TRb-SRC2 inh: -18.7%; Tau fluor cs: -5.3%

Results for Cn1c(C(=O)O)c(CC(=O)Nc2ccc(F)cc2F)c2ccccc21 ?
TexasRed fluor: -3.6%; Tau fibril FP: -1.4%; PNC inhibitor: -16.7; Tau fibril ThT: -10.4%; TRb-SRC2 inh: -6.9%; Tau fluor cs: 0.2%

How did O=S(=O)(c1ccc2c(c1)OCCO2)N1CCN(c2cccc(Cl)c2)CC1 do in these assays?
TexasRed fluor: -1.9%; Tau fibril FP: 2.3%; PNC inhibitor: -26.9; Tau fibril ThT: 10.9%; TRb-SRC2 inh: 5.4%; Tau fluor cs: 5.8%

How did Cc1cccc(/C=C(\c2nc3ccccc3[nH]2)S(=O)(=O)c2ccccc2)c1 do in these assays?
TexasRed fluor: -2.6%; Tau fibril FP: -1.6%; PNC inhibitor: -81.8*; Tau fibril ThT: 10.8%; TRb-SRC2 inh: 2.8%; Tau fluor cs: 5.9%

How did O=C(N/N=C/c1ccc([N+](=O)[O-])cc1)c1ccc(COc2ccccc2-c2ccccc2)cc1 do in these assays?
TexasRed fluor: -2.1%; Tau fibril FP: 3.3%; Tau fibril ThT: inconclusive; TRb-SRC2 inh: -7.6%; Tau fluor cs: 12.6µM*[quencher]

What do the screens show for `O=C/C=C/c1coc2ccc3ccccc3c2c1=O`?
TexasRed fluor: -3.3%; Tau fibril FP: -8.5%; Tau fibril ThT: 14.1µM*; TRb-SRC2 inh: 3.3%; Tau fluor cs: inconclusive

What do the screens show for `NC(=O)Cn1c(=O)n(CCCC(=O)NC2CCN(Cc3ccccc3)CC2)c(=O)c2ccccc21`?
TexasRed fluor: -1.1%; Tau fibril FP: 4.1%; PNC inhibitor: 31.6; Tau fibril ThT: -12.3%; TRb-SRC2 inh: 2.9%; Tau fluor cs: -11.7%

What do the screens show for `O=C(CNc1cccc2ccccc12)N/N=C/C=C/c1ccco1`?
TexasRed fluor: -0.8%; Tau fibril FP: 9.7%; Tau fibril ThT: inconclusive; TRb-SRC2 inh: 3.9%; Tau fluor cs: 15.8µM*[quencher]

What do the screens show for `O=C(Oc1cccc(C(=S)N2CCOCC2)c1)c1cc([N+](=O)[O-])cc([N+](=O)[O-])c1`?
TexasRed fluor: -1.0%; Tau fibril FP: -0.7%; Tau fibril ThT: inconclusive; TRb-SRC2 inh: -3.7%; Tau fluor cs: 20µM*[quencher]

Results for O=C(c1ccc(N2CCCC2=O)cc1)N1CCOCC1 ?
TexasRed fluor: -1.5%; Tau fibril FP: 3.4%; PNC inhibitor: -85.5*; Tau fibril ThT: 0.6%; TRb-SRC2 inh: -11.4%; Tau fluor cs: 3.4%

What do the screens show for `COCCN1CN(S(=O)(=O)c2ccccc2)c2nc3ccccc3nc21`?
TexasRed fluor: -1.2%; Tau fibril FP: 6.8%; PNC inhibitor: -116.6*; Tau fibril ThT: 4.8%; TRb-SRC2 inh: 2.6%; Tau fluor cs: 7.8%

How did C1=C(CCNc2ncnc3c2[nH]c2ccccc23)CCCC1 do in these assays?
TexasRed fluor: inconclusive; Tau fibril FP: -4.6%; PNC inhibitor: inconclusive; Tau fibril ThT: inconclusive; TRb-SRC2 inh: -4.8%; Tau fluor cs: 15.8µM*[quencher]

How did Cc1ccc(NC(=S)NC(=O)CC2CC(C)(C)OC2=O)cc1 (stereo not drawn) do in these assays?
TexasRed fluor: -3.2%; Tau fibril FP: 0.0%; Tau fibril ThT: -3.2%; TRb-SRC2 inh: -5.1%; Tau fluor cs: 0.3%

What do the screens show for `COc1ccc(S(=O)(=O)NCc2csc(C)n2)cc1`?
TexasRed fluor: -3.8%; Tau fibril FP: -1.8%; PNC inhibitor: -26.0; Tau fibril ThT: 5.9%; TRb-SRC2 inh: 4.1%; Tau fluor cs: 5.3%

How did CC(=O)c1c(C)[nH]c(C(=O)CSc2nc3ccccc3n2C)c1C do in these assays?
TexasRed fluor: 2.5%; Tau fibril FP: inconclusive; PNC inhibitor: -7.1; Tau fibril ThT: -21.8%; TRb-SRC2 inh: 1.6%; Tau fluor cs: inconclusive

How did CC(=O)c1c(C)[nH]c(C2=NNC(=NCc3ccccc3)SC2)c1C do in these assays?
TexasRed fluor: -1.4%; Tau fibril FP: 1.4%; Tau fibril ThT: inconclusive; TRb-SRC2 inh: -0.7%; Tau fluor cs: -28.6%

What do the screens show for `CCOC(=O)c1nnn(CC(=O)Nc2ccccc2OC)c1C(=O)OCC`?
TexasRed fluor: -0.9%; Tau fibril FP: 0.7%; PNC inhibitor: -113.4*; Tau fibril ThT: -15.4%; TRb-SRC2 inh: 4.5%; Tau fluor cs: -10.6%

How did COc1ccc(NC(=O)/C=N/O)cc1 do in these assays?
TexasRed fluor: -1.9%; Tau fibril FP: 3.5%; Tau fibril ThT: -9.9%; TRb-SRC2 inh: -8.9%; Tau fluor cs: -2.5%

What do the screens show for `Cc1cc(C)c2nc3sc(C(=O)N4CCOCC4)c(N)c3cc2c1`?
TexasRed fluor: -5.9%; Tau fibril FP: 9.9%; Tau fibril ThT: inconclusive; TRb-SRC2 inh: 5.3%; Tau fluor cs: inconclusive

Results for Fc1ccccc1CN1CCCN(C(=S)Nc2cccc(Cl)c2)C1 ?
TexasRed fluor: 0.7%; Tau fibril FP: 31.6µM*; Tau fibril ThT: 5.4%; TRb-SRC2 inh: -12.0%; Tau fluor cs: inconclusive

Compound activity (PubChem BioAssay)
